# Test results reported in PubChem BioAssay.
# The source made the active and inactive calls. Unless noted, how the calls were made is not given here.
# Legend:
# [1] = HepG2 liver cancer cell viability effects, profiling panel, resazurin fluorescence, 24 h, PK04 Diversity Set (AID 1172); details: higher = more signal
# [2] = basal S. cerevisiae growth modulation, no modifier, primary screen, OD600, strain BY4716, 24 h, basal condition (AID 1173); details: OD600, 24 h, higher = more signal, called active from +8 up or from −8 down
# [3] = MM1S myeloma cell viability, profiling panel, resazurin fluorescence, basal, 24 h, PK04 Diversity Set (AID 1174); details: higher = more signal, called active from +8 up or from −8 down;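 further: MM1S multiple myeloma cell line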
# [4] = target: Dihydroorotate dehydrogenase (quinone), mitochondrial (Plasmodium falciparum (isolate 3D7)) (UniProt Q08210); experiment: PfDHODH enzyme inhibitors, primary screen, biochemical, C-terminal His tag, absorbance 600 nm (AID 1175); details: DCIP absorbance 600 nm, higher = more signal, called active from +8 up or from −8 down;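 further: recombinant parasite enzyme with a five histidine tag at its C terminus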
# [5] = S. cerevisiae RM11-1a growth modifiers, primary screen, strain RM11-1a, OD600, basal, 24 h (AID 1177); details: OD600, 24 h, higher = more signal, called active from +8 up or from −8 down;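 further: cultures grown under basal conditions with no added stressor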
# [6] = E. coli acrAB mutant growth effects, primary screen, E. coli filamentation inducers, strain DRC39, OD650, 24 h (AID 1178); details: higher = more signal, called active from +8 up or from −8 down;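 further: growth measured as culture turbidity by optical density at 650 nm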
# [7] = E. coli acrAB mutant growth effects, primary screen, E. coli filamentation inducers, strain DRC39, OD650, 48 h (AID 1179);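 further: screen aims at cell division blockers that make cells filament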; details: E. coli DRC39 delta-acrAB growth, higher = more signal, called active from +8 up or from −8 down
# [8] = RPMI8226 myeloma cell viability, profiling panel, resazurin fluorescence, basal, 24 h, PK04 Diversity Set (AID 1180); details: higher = more signal;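 further: RPMI8826 multiple myeloma cell line at 5000 cells per well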
# [9] = target: E3 ubiquitin-protein ligase XIAP (Homo sapiens) (UniProt P98170); experiment: XIAP binders, primary screen, biophysical, small-molecule microarray, fluorescence 635 nm (AID 1181); details: small-molecule microarray binding, higher = more signal;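 further: score merges 667 nm emission and signal to noise over triplicate slides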
# [10] = system: XIP peptide (Xip251-270) binding; experiment: small-molecule binders of XIP peptide, primary screen, biochemical, small-molecule microarray, fluorescence 635/667 nm, 0.1 µg/mL protein (AID 1182); details: fluorescent protein binding, 635 nm, higher = more signal, called active from +8 up or from −8 down
# XIP peptide (Xip251-270) = experiment: small-molecule binders of XIP peptide, primary screen, biochemical, small-molecule microarray, fluorescence 635/667 nm, 0.5 µg/mL protein (AID 1183); details: small-molecule microarray binding, fluorescence 635 nm; higher = more signal
# [11] = Plasmodium falciparum growth inhibition, primary screen, strain 3D7, DAPI fluorescence, 100 nL (AID 1184);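 further: parasites grown inside human red blood cells in medium with human serum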; details: P. falciparum 3D7 growth, 3 d, higher = more signal
# [12] = target: Homeobox protein Hox-A13 (Mus musculus) (UniProt Q62424); experiment: inhibitors of HoxA13-DNA binding, primary screen, biochemical, fluorescence polarization, labeled oligonucleotide (AID 1185); details: 15 min, higher = more signal, called active from +8 up or from −8 down
# [13] = inhibitors of hydroxyurea-induced Chk1 phosphorylation, primary screen, imaging, HeLa, phospho-Chk1 antibody, percent positive cells (AID 1186); details: hydroxyurea-induced phospho-Chk1 immunofluorescence imaging, higher = more signal
# [14] = inhibitors of hydroxyurea-induced Chk1 phosphorylation, primary screen, imaging, HeLa, phospho-Chk1 nuclear intensity (AID 1187); details: hydroxyurea-induced phospho-Chk1 immunofluorescence imaging, higher = more signal
# E3 ubiquitin-protein ligase XIAP (Homo sapiens), sequence (P98170 whole entry, looked up): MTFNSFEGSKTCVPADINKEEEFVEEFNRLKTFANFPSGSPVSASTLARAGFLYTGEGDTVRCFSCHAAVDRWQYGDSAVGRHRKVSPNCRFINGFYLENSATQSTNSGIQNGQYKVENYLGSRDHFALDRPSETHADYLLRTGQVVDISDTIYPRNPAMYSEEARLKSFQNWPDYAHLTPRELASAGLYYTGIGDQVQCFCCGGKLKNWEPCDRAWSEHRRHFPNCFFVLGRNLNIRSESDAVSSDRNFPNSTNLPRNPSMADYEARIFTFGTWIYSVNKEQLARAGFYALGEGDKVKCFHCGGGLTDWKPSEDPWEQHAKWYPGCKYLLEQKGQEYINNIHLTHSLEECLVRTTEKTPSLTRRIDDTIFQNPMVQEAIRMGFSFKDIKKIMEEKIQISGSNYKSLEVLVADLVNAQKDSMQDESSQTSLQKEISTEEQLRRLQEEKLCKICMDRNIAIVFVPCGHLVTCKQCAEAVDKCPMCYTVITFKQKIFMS
# Dihydroorotate dehydrogenase (quinone), mitochondrial (Plasmodium falciparum (isolate 3D7)), sequence (Q08210 whole entry, looked up): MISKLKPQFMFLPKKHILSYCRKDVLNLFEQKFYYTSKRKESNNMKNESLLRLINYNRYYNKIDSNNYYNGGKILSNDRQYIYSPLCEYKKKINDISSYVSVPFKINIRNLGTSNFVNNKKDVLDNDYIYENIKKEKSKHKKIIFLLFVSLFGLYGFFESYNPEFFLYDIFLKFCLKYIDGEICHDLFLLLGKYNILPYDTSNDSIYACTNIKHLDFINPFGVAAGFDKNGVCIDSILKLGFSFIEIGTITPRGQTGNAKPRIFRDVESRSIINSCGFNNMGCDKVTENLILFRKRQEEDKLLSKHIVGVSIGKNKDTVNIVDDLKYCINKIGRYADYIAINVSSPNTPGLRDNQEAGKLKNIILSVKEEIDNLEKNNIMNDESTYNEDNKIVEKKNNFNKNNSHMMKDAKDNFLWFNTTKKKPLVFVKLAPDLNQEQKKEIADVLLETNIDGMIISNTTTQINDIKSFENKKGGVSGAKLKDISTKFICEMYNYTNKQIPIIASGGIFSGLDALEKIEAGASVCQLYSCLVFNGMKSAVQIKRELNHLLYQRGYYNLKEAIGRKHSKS
# Homeobox protein Hox-A13 (Mus musculus), sequence (Q62424 whole entry, looked up): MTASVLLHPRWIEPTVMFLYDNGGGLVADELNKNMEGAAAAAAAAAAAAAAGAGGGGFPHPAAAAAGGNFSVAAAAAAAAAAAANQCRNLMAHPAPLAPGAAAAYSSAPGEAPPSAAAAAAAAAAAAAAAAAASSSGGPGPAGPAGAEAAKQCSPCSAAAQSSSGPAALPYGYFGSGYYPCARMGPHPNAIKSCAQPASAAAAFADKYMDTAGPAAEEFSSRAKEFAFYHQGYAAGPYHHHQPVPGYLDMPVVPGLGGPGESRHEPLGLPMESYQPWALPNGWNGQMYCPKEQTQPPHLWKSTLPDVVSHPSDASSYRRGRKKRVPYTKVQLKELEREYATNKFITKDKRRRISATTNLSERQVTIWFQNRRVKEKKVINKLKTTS
SMILES,z-score [1],z-score [2],z-score [3],composite z-score [4],z-score [5],z-score [6],z-score [7],z-score [8],composite z-score [9],composite z-score [10],composite z-score (XIP peptide (Xip251-270)),z-score [11],z-score [12],z-score [13],z-score [14]
C=CC[C@]1(C(=O)O)N=C(c2ccc(OCCCO)cc2)O[C@H]1c1ccccc1,0.734,-2.31 (inactive),1.63 (inactive),1.51 (inactive),0.344 (inactive),2.94 (inactive),1.25 (inactive),1.77,0.109,1.81 (inactive),0.615,-1.63,-4.1 (inactive),-0.0836 (inactive),0.409 (inactive)
O=C1OCC=C[C@H]2OC34C=CCN(Cc5ccccc5)C(=O)[C@H]3N(CCCCCO)C(=O)[C@@H]4[C@@H]12 (stereo not given in full),-0.399,-0.693 (inactive),0.238 (inactive),-0.0022 (inactive),-0.512 (inactive),1.77 (inactive),1.22 (inactive),0.58,0.101,0.211 (inactive),-0.85,-1.99,-3.21 (inactive),0.729 (inactive),0.0912 (inactive)
C=CC(=O)O[C@@H](Cc1ccccc1)[C@H]1C2C=CCCC=C2CN1Cc1cccc(Cl)c1 (stereo not given in full),1.36,-2.29 (inactive),0.399 (inactive),0.566 (inactive),-0.718 (inactive),2.63 (inactive),0.338 (inactive),1.26,0.348,-0.244 (inactive),-2.01,-0.0093,-3.7 (inactive),0.171 (inactive),0.304 (inactive)
O=C(NCc1ccccc1)[C@@]1(CCS(=O)(=O)c2ccccc2)COC(c2ccc(OCCCO)cc2)=N1,0.929,0.0648 (inactive),-0.12 (inactive),-0.297 (inactive),1.52 (inactive),2.95 (inactive),1.9 (inactive),-0.0092,0.272,1.13 (inactive),0.881,-2.26,-4.72 (inactive),-0.712 (inactive),-0.464 (inactive)
CN(C)CCCC[C@@H]1NC(=O)[C@@H]2C[C@H](C(=O)O)[C@H](c3ccc(O)cc3)N2C1=O,-1.15,-0.976 (inactive),1.2 (inactive),-0.621 (inactive),-0.422 (inactive),0.994 (inactive),-0.0998 (inactive),0.493,0.101,0.646 (inactive),0.386,-1.35,2.19 (inactive),0.317 (inactive),0.448 (inactive)
COC(=O)C1=CC(c2ccc(CO)cc2)=CC(C2CC2)N(Cc2sc3ccccc3c2Cl)C=C1C(=O)OC (stereo not given),0.0452,-4.51 (inactive),-2.01 (inactive),-0.245 (inactive),-0.844 (inactive),-2.1 (inactive),-1.67 (inactive),-1.75,0.0909,2.17 (inactive),0.889,-2.13,-2.26 (inactive),-0.288 (inactive),-0.225 (inactive)
C=CC[C@]1(C(=O)OC)N=C(c2ccc(OCCCO)cc2)O[C@H]1c1ccccc1CN=[N+]=[N-],0.84,-4.46 (inactive),-0.609 (inactive),0.632 (inactive),0.0359 (inactive),2.63 (inactive),0.604 (inactive),0.239,0.232,-0.127 (inactive),-0.239,-2.35,-1.99 (inactive),-0.0854 (inactive),0.137 (inactive)
C[N+](C)(C)CCCC[C@@H]1NC(=O)[C@H]2C[C@@H](C(=O)NCc3ccc(F)cc3)[C@@H](c3cccc(OCCO)c3)N2C1=O,0.523,-1.84 (inactive),1.33 (inactive),-0.347 (inactive),-1.62 (inactive),0.765 (inactive),0.604 (inactive),-0.0523,0.245,1.61 (inactive),0.675,0.13,-1.22 (inactive),0.06 (inactive),0.274 (inactive)
CN1C2C=C(c3ccc(CO)cc3)C(C3C(=O)N(C(N)=O)C(=O)C32)C1c1cccs1 (stereo not given),0.935,-1.28 (inactive),1.05 (inactive),0.683 (inactive),1.19 (inactive),1.09 (inactive),0.798 (inactive),0.898,-0.337,0.549 (inactive),0.92,-1.65,-5.19 (inactive),-1.21 (inactive),-1.11 (inactive)
CC(C)(C)OC(=O)CC[C@]1(C(=O)NCCN2CCOCC2)N=C(c2ccc(OCCCO)cc2)O[C@H]1c1ccccc1CN=[N+]=[N-],-0.0646,-1.56 (inactive),1.07 (inactive),-0.114 (inactive),-1.36 (inactive),1.16 (inactive),0.277 (inactive),1.38,0.564,1.16 (inactive),0.58,-0.867,-4.75 (inactive),-0.593 (inactive),-0.6 (inactive)
[N-]=[N+]=Nc1ccccc1C[C@@]1(C(=O)N2CCOCC2)N=C(c2ccc(OCCCO)cc2)O[C@@H]1c1ccccc1N=[N+]=[N-],-0.133,-2.54 (inactive),-1.93 (inactive),-0.489 (inactive),0.0278 (inactive),1.08 (inactive),0.115 (inactive),-3.91,-0.256,0.49 (inactive),0.348,-2.28,-5.16 (inactive),-1.03 (inactive),-1.06 (inactive)
C=CC[C@@]1(C(=O)N2CCOCC2)N=C(c2ccc(OCCCO)cc2)O[C@@H]1c1ccccc1,0.781,-1.69 (inactive),1.1 (inactive),0.702 (inactive),1.45 (inactive),0.788 (inactive),-0.0676 (inactive),1.02,-0.167,1.79 (inactive),-0.526,-1.74,-5.67 (inactive),-0.648 (inactive),-0.241 (inactive)
COCCOC(=O)N1C(=O)[C@@]2(c3cc(C#CCC(C(=O)OC)C(=O)OC)ccc31)[C@H](C(=O)N1CCN(c3ncccn3)CC1)[C@H]1C(=O)O[C@H](c3ccccc3)[C@H](c3ccccc3)N1[C@@H]2c1ccc(O)cc1,0.203,-0.746 (inactive),0.805 (inactive),-1.06 (inactive),0.164 (inactive),0.535 (inactive),1.31 (inactive),0.821,-0.0749,1.36 (inactive),0.843,-2.08,-0.323 (inactive),-0.447 (inactive),-0.685 (inactive)
CC(C)[Si]1(C(C)C)OCc2cc(C3CC3)nc(-c3ccccc3)c21,0.883,-1.53 (inactive),0.972 (inactive),0.135 (inactive),-1.75 (inactive),1.39 (inactive),0.656 (inactive),0.536,0.0399,0.119 (inactive),0.939,-1.16,-0.631 (inactive),-0.37 (inactive),-0.0248 (inactive)
C=C[C@H](OC)[C@@H](OC(=O)Nc1ccc(SC)cc1)c1ccc(OC)c(O)c1,1.06,-1.14 (inactive),0.7 (inactive),-0.768 (inactive),-1.55 (inactive),1.51 (inactive),1.93 (inactive),0.933,-0.0773,0.241 (inactive),0.0001,-0.549,-2.82 (inactive),-0.439 (inactive),0.136 (inactive)
CCCCCCc1nc(C2CC2)c(C)c2c1[Si](C(C)C)(C(C)C)OC2,0.252,-0.875 (inactive),1.47 (inactive),-3.54 (inactive),-2.89 (inactive),1.6 (inactive),0.878 (inactive),0.232,0.109,-0.0485 (inactive),-0.462,-2.41,2.65 (inactive),-0.53 (inactive),-0.23 (inactive)
CO[C@H]1O[C@H](CO)[C@@H](OC(=O)Nc2ccc(Oc3ccccc3)cc2)[C@H](OC(=O)Nc2ccccc2-c2ccccc2)[C@H]1OC(=O)Nc1ccccc1-c1ccccc1,-2.96,1.94 (inactive),-3.97 (inactive),-0.326 (inactive),4.09 (inactive),0.275 (inactive),-0.534 (inactive),-2.5,0.344,1.57 (inactive),0.832,-2.09,0.193 (inactive),-0.0605 (inactive),0.413 (inactive)
C=CC[C@@]12N=C(c3ccc(OCCCO)cc3)O[C@@H]1c1ccccc1CN(Cc1ccccc1)C2=O,-0.806,-0.251 (inactive),-3.75 (inactive),1.27 (inactive),1.77 (inactive),1.4 (inactive),0.485 (inactive),-3.21,-0.0473,1.54 (inactive),0.78,-2.61,-1.94 (inactive),-0.367 (inactive),0.0207 (inactive)
Cc1ccc(S[C@]2(C(=O)NCCN3CCOCC3)CC(=O)N(C3Cc4ccccc4C3)[C@@H]2c2ccc(CO)cc2I)cc1,0.0862,-5.55 (inactive),-1.48 (inactive),-0.24 (inactive),-2.62 (inactive),-0.0522 (inactive),-0.169 (inactive),-1.41,0.194,0.669 (inactive),0.771,-0.861,-2.43 (inactive),0.18 (inactive),0.764 (inactive)
C=CCNC(=O)[C@H]1[C@@H]2C(=O)O[C@@H](c3ccccc3)[C@@H](c3ccccc3)N2[C@@H](c2ccccc2OCCO)[C@]12C(=O)N(C(=O)OCCOC)c1ccc(C#CCC(C(=O)OC)C(=O)OC)cc12,-0.234,1.06 (inactive),1.25 (inactive),0.229 (inactive),1.72 (inactive),1.11 (inactive),0.761 (inactive),-0.54,0.182,1.09 (inactive),0.818,-2.36,0.6 (inactive),-0.263 (inactive),-0.35 (inactive)
